Compound activity from PubChem BioAssay.
This is a sample that favours compounds with a hit; in the whole collection about 3.3% have one here.
Tau fibril ThT: inhibitors of human tau fibril formation, thioflavin T binding; Potency, µM (doses to about 57.4 µM), most hits filed as inhibitors; AID 1460; 2.1% of 270,000 active; P10636; recombinant tau K18 P301L, heparin-induced fibrillization, ThT fluorescence; further: nearly all actives have a fitted effect of over 55% in size
Target sequence (P10636 561-689 P618L limits assumed): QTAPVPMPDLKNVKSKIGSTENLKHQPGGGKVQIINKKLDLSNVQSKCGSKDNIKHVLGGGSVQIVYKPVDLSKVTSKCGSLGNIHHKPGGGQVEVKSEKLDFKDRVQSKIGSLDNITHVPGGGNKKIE
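Fibril formation assay: tau K18 P301L at 15 uM with trace Alexa 594 label, heparin inducer 20 uM, pH 7 sodium acetate buffer, 37 C for 6 hr; endpoint ThT signal.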
NPSR antag: neuropeptide S receptor (human) antagonism, cAMP. Q6W5P4. CHO-NPSR cells, cAMP TR-FRET, antagonist mode. Potency, µM (titrated, usually from 38.3 µM), most hits filed as inhibitors. 1% of 220,000 active; further: nearly all actives have a fitted effect of over 50% in size
Target sequence (Q6W5P4 whole entry, looked up): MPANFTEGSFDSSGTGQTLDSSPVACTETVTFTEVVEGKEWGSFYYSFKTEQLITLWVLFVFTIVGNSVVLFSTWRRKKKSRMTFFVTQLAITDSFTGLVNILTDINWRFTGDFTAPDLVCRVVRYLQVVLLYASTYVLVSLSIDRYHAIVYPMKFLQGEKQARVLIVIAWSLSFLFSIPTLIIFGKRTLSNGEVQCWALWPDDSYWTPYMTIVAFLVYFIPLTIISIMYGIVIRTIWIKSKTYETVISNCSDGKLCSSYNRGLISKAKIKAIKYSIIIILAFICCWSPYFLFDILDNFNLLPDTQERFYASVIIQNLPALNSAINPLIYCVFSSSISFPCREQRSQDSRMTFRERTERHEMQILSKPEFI
Tau fluor cs: counter-screen for tau fibril formation inhibitors; 0.93% of 280,000 active; tau K18 P301L (four-repeat tau fragment) Alexa594 fluorescence, heparin fibrillization; Potency, µM (series often up to 57.7 µM); AID 1463; further: nearly all actives have a fitted effect of over 55% in size
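Human K18 P301L tau (15 uM unlabeled plus 0.24 uM Alexa 594-labeled, final) in 100 mM sodium acetate pH 7 was mixed with compound and 20 uM heparin and incubated 6 hr at 37 C.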
Tau fibril FP: tau fibrillization inhibition (FP). P10636. K18 P301L tau heparin fibrillization, Alexa594 FP, 6 h. Potency, µM (top dose mostly 57.7 µM), usual class: inhibitors. 0.39% of 280,000 active; further: nearly all actives have a fitted effect of over 55% in size
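Human tau K18 […] P301L fragment, 15 uM unlabeled plus 0.24 uM Alexa 594-labeled tau (final), with compound and 20 uM heparin in 100 mM sodium acetate pH 7; 6 hr at 37 C, then Alexa 594 FP read.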
Luc counter: counter-screen: inhibitors of Kinase-Glo firefly luciferase; Q27757; Kinase-Glo luciferase, ATP luminescence, 8 min; Potency, µM (titrated, usually from 38.3 µM), most hits filed as inhibitors; 0.28% of 200,000 active; AID 1379; further: nearly all actives have a fitted effect of over 60% in size
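Luminescence was the read-out, taken after 8-minute incubation at ambient temperature. Luciferase turned over luciferin with 10 uM ATP in imidazole pH 7.2 buffer containing KCl, MgCl2, Tween 20 and BSA.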
Hits are given with their value; - = inactive; ? = inconclusive; . = no result given; [ ] = another dose, or the depositor's remark. The call rests on the fitted dose curve; in most records, active means well fitted curve in the direction sought with a large enough effect; inconclusive means small, poorly fitted or top-dose-only effect, or another doubt; inactive means no such curve, though single readings can be large; an effect the other way counts as inactive or inconclusive.

SMILES | Tau fibril ThT | NPSR antag | Tau fluor cs | Tau fibril FP | Luc counter
CCN(CC)CCNC(=O)Cn1nc(C)c2c(C)n(-c3ccccc3)nc2c1=O | - | . | - | - | .
CN1c2ccccc2N(C)C1(C)c1cccc2ccccc12 | 16µM | - | - | ? | -
O=C(Nc1cccc(F)c1)c1ccc2c(c1)N(Cc1ccccc1)C(=O)c1ccccc1S2(=O)=O | - | . | ? | 14µM | .
C=C1C(C2(C)C=CC(=O)C(C)(C)C2CC(=O)OC)CC[C@@]2(C)C(c3ccoc3)OC(=O)C3OC132 (stereo partly specified) | - | . | - | - | -
C=CC1=C(C)C2=Cc3c(C=C)c(C)c4[n]3[Sn+2][n]3c(c(C)c(CCC(=O)O)c3=CC3=NC(=C4)C(C)=C3CCC(=O)O)=CC1=N2 | ? | . | - | 18µM | -
CC(=O)c1ccc(NC(=O)Cn2nc(C(F)(F)F)c3c2CCCC3)cc1 | - | . | - | ? | .
CC(=O)/C=C(\C)N=Nc1c(O)[nH]c2ccccc12 | 7.9µM | - | - | - | .
Cc1cccc(C2NC(=O)c3c(sc4c3CCN(C)C4)N2)c1O (stereo unspecified) | 16µM | . | - | - | .
COC(=O)c1ccc2nc(C)cc(Nc3ccc(N(C)C)cc3)c2c1 | ? | - | ? | - | -
Cc1nn(-c2ccccc2)c(N)c1N=Nc1ccc2ccccc2c1 | 5µM | - | 16µM[quencher] | - | -
O=C(/C=C/c1ccc(Br)cc1)NC(=S)NNC(=O)c1ccco1 | 16µM | - | - | - | -
CCSc1cnn(-c2ccccc2)c(=O)c1SCC | - | 12.6µM | - | ? | -
COC(=O)c1sc(NC(=O)c2cc(-c3ccccc3)nc3ccccc23)c(C#N)c1C | 28µM | - | ? | ? | -
CCN1C(=O)C2(C(C#N)=C(N)Oc3c2c(C)nn3-c2ccccc2)c2ccccc21 (stereo unspecified) | 16µM | - | ? | ? | -
Cc1nc(C)c(-c2ccc(SCC(=O)Nc3ccc(Cl)c(Cl)c3)nn2)s1 | - | . | ? | ? | .
Cc1cccc(N2CCN(C(=O)Cn3sc4nc(C)cc(C)c4c3=O)CC2C)c1 (stereo unspecified) | 13µM | ? | - | ? | -
Cn1cc([N+](=O)[O-])c(C(=O)N/N=C\c2c[nH]c3ccccc23)n1 | ? | - | - | - | -
COC(=O)[C@@]1(Cc2ccccc2)[C@H]2c3cc(C(=O)N(C)C)n(CCF)c3C[C@H]2CN1C(=O)c1ccccc1 | - | . | - | - | -
O=[N+]([O-])c1cccc(Cl)c1N1CCOCC1 | - | - | - | - | -
COc1ccc(N2CSC3=C(C#N)C(c4cccs4)CC(=O)N3C2)cc1 (stereo unspecified) | 13µM | -[7.67 µM] | ? | 25µM | -
CC(C)(C)C(=O)[C@H](C(c1ccccc1)N1CCOCC1)N1CCOCC1 (stereo partly specified) | . | . | . | . | -[7.66 µM]
CCOc1ccc2c(c1)C(C)=CC(C)(C)N2C(=O)Nc1ccccc1 | 28µM | - | ? | ? | -
CN(C)c1ccc(N2CN=C3SCC(=O)N3C2)cc1 | 5µM | ? | ? | 13µM | -
COc1ccc(N2C(=O)C(CC(N)=O)N(NC(=O)c3cccc(OC)c3)C2=S)cc1 (stereo unspecified) | - | - | - | - | -
Cc1ccc(-n2nc(C)c3c(C(F)(F)F)cc(-c4cccnc4)nc32)cc1C | - | . | - | - | .
SMILES | Tau fibril ThT | NPSR antag | Tau fluor cs | Tau fibril FP | Luc counter
CCCCN(CCCC)S(=O)(=O)c1ccc(NC(=O)c2ccc([N+](=O)[O-])cc2Cl)cc1 | - | - | ? | ? | -
COC(=O)C1=C(C)NC(C)=C(C(=O)OCCSc2ccccc2)[C@@H]1C | - | . | 15.8µM[quencher] | - | -
COc1ccc(Nc2nc3cc(Cl)c(Cl)cc3n3cnnc23)cc1Cl | - | . | ? | - | .
Cc1nnc(S(=O)(=O)c2ccc(N=Nc3c(N)nc(N)nc3N)cc2)s1 | . | . | . | . | -[7.66 µM]
CCc1ccc(C2CC(=O)N3CN(c4ccccc4)CSC3=C2C#N)cc1 (stereo unspecified) | 32µM | - | ? | ? | -
O=C(Cn1c(=O)nc(-c2ccccc2)c2cc(Cl)ccc21)NCCc1ccccc1 | - | . | - | - | .
CCc1nc(SCc2cc(=O)c3cc(C)ccc3[nH]2)n[nH]1 | - | . | - | - | .
O=C(/C(=N/N=C/c1ccc(O)c(O)c1O)c1ccccc1)c1ccccc1 | - | ? | - | - | -
O=C(Nc1cc(-c2nc3cc(Cl)ccc3o2)ccc1Cl)c1cc2ccccc2o1 | - | . | - | - | .
